# Results published in PubChem BioAssay AID1851 (National Center for Advancing Translational Sciences (NCATS), 2009).
# Hit rate of the full screen: of about 16,000 compounds, about 5,100 (32%) were called active. Another 25% or so got no clear call; they are omitted. Some of the results follow. Unmarked numbers belong to inactive results. Calls follow the shape of the dose curve; as a rule, active = well fitted curve in the direction sought with a large enough effect; inconclusive = small, poorly fitted or top-dose-only effect, or effect the other way; inactive = no such curve, though single readings can be large or run the other way.
# Target: Cytochrome P450 3A4 (Homo sapiens) (UniProt P08684)
# Assay: Cytochrome panel assay with activity outcomes
# Conditions: recombinant CYP, pro-luciferin dealkylation, luminescence, p450-cyp3a4; series mostly up to 57.1 µM; activity, negative = inhibition: at the top concentration
# % is scaled to controls: 0 for no effect and ±100 for the full control effect.
# Sequence of Cytochrome P450 3A4 (Homo sapiens) (P08684 whole entry, looked up): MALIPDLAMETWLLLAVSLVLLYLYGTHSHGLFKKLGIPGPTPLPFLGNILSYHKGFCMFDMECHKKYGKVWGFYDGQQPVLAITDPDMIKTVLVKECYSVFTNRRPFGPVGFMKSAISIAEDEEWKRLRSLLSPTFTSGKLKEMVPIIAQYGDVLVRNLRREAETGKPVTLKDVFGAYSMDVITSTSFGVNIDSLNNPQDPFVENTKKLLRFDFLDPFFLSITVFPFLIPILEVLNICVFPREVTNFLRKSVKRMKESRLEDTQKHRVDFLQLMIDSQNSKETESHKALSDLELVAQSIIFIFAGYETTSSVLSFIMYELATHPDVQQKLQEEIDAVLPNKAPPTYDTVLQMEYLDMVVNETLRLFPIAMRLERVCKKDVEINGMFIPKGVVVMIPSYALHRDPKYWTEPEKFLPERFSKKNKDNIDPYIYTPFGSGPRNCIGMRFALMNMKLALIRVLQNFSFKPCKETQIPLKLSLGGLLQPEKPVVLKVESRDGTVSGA
Structure (SMILES),AC50,"activity, negative = inhibition"
COc1cccc(/C(O)=C2/C(=O)C(=O)N(Cc3cccnc3)C2c2ccco2)c1 (configuration not stated),14.1 µM (active),–
CC(=O)Nc1ccc(N2C(=O)CC(c3ccccc3)CC2=O)cc1,–,1.08% [at 2.29 µM]
Cc1cc(NC(=O)COc2ccc(Cl)cc2Cl)n(-c2ccccc2)n1,–,-28.2% [at 11.4 µM]
COc1cc(OC)nc(NC(C)=O)n1,–,28.1%
O=C(NCCN1CCN(Cc2ccccc2)CC1)C1c2ccccc2C(=O)N2CCc3ccccc3C12 (configuration not stated),–,-22.2% [at 2.29 µM]
CC(NC(=O)OCc1ccccc1)C(=O)NCC1CCCO1 (configuration not stated),–,-4.26%
CN(C)c1ccc(-c2nccc(NCc3cccs3)n2)cc1,12.6 µM (active),–
CC(C)CCN1CC(C(=O)N2CCN(c3ccc(F)cc3)CC2)CC1=O (configuration not stated),–,-17.8%
Cc1ccc(C(=O)N/C(=C\c2ccc([N+](=O)[O-])cc2)C(=O)NCCc2ccccc2)cc1,0.282 µM (active),–
O=C(O)C1(Nc2ccc(Cl)cc2)CCCC1,–,-9.17% [at 11.4 µM]
CN(C)C(=O)c1ccc(-c2cncnc2NCCN2CCOCC2)cc1,15.8 µM (active),–
CCOc1ccc(N(C(=O)/C=C/C(=O)Nc2cc(C)on2)C(C(=O)NC2CCCC2)c2ccccc2C)cc1 (configuration not stated),0.891 µM (active),–
Cc1[nH]n(-c2ccccc2)c(=O)c1CCOC(=O)c1ccc(C(F)(F)F)cc1,14.1 µM (active),–
CC(=O)NNc1nc2ccccc2s1,–,-8.59%
Cc1ccc(C(CC(=O)c2ccco2)SCCO)cc1 (configuration not stated),–,-23.2%
O=C(c1cc(-c2ccc(Cl)cc2Cl)on1)N1CCN(C(=O)c2ccco2)CC1,–,13.8%
Cn1c(=O)c(-c2ccc(Cl)cc2)nc2cnc(OCc3ccccc3)nc21,–,19.1%
Cc1cc(C)nc(NC(=O)CCCC(=O)O)c1,–,1.45%
COc1ccc(-c2noc(CCCC(=O)NCCc3ccccc3)n2)cc1OC,11.2 µM (active),–
CCN1CCC[C@@H]1CNC(=O)c1cc(S(N)(=O)=O)ccc1OC,–,-4.15%
COc1ccccc1-c1ccc2ncnc(N3CCN(C)CC3)c2c1,3.16 µM (active),–
CN(C)Cc1cc(O)c(O)c(CN(C)C)c1,–,-13.7% [at 11.4 µM]
CN(Cc1ccco1)c1ncncc1-c1cccc(C#N)c1,7.94 µM (active),–
COC(=O)[C@@]1(Cc2ccc(OC)cc2)[C@H]2c3cc(C(=O)N4CCCC4)n(Cc4cc(F)cc5c4OCOC5)c3C[C@H]2CN1C(=O)c1ccccc1,2.51 µM (active),–
N[C@@H](CSCc1ccc(I)cc1)C(=O)O,–,-8.11% [at 11.4 µM]

Structure (SMILES),AC50,"activity, negative = inhibition"
COC(=O)[C@@]1(Cc2ccccc2)[C@H]2c3cc(C(=O)N4CCCC4)n(Cc4ccc(C(F)(F)F)nc4)c3C[C@H]2CN1C(=O)c1ccccc1,3.16 µM (active),–
CC(C)CN(CC#N)CC(C)C,–,-19.3% [at 11.4 µM]
CC(O)(CS(=O)(=O)Cc1ccc(Cl)cc1)C(=O)Nc1cccc(C(F)(F)F)c1 (configuration not stated),2 µM (active),–
COc1ncc2nc(-c3cn(C)c4ccccc34)c(=O)n(CCC#N)c2n1,6.31 µM (active),–
Cc1cc(/C=N/n2cnnc2)c(C)n1-c1ccc(OCc2ccccc2F)cc1,0.224 µM (active),–
COc1cc(C(=O)Nc2cc(C(F)(F)F)ccc2Cl)cc(OC)c1OC,15.8 µM (active),–
C/C(=N\OC(=O)c1ccccc1F)c1nccs1,–,-4.04%
Cc1ccc(Oc2nnc(-c3ccccc3)cc2C#N)cc1,–,-24.2%
COC(=O)/C=C\CCc1coc(/C=C\CNC(=O)OC)n1,–,-19.3% [at 11.4 µM]
Cc1noc(C)c1-c1ccc2ncnc(N(C)C)c2c1,–,-29.5%
NC1(C(=O)O)C[C@H](C(=O)O)[C@H](C(=O)O)C1 (some centres not stated),–,-6.99%
c1ccc(-n2ncc3c(NCCCN4CCOCC4)ncnc32)cc1,–,-19.7%
COc1cccc(CNC(=O)CCNC(=O)Cn2ccc3ccccc3c2=O)c1,14.1 µM (active),–
CN1CCN(c2ccnc(-c3cccc(NS(C)(=O)=O)c3)n2)CC1,25.1 µM (active),–
O=C1c2ccccc2C(Cc2ccncc2)(Cc2ccncc2)c2ccccc21,0.501 µM (active),–
COc1cccc(-c2nc(NCc3cccs3)c3ccccc3n2)c1,3.16 µM (active),–
COCc1nnc(NC(=O)CCN2C(=O)c3ccccc3C2=O)s1,inactive,–
Cc1cc(Br)cc(C)c1OCCCCN(C)C,–,17%
C=CCN(CC=C)C(=O)C(=O)c1cc(C)n(-c2ccc([N+](=O)[O-])cc2)c1C,2.82 µM (active),–
COc1ccc(-n2nnnc2SCC(=O)Nc2ccccc2)cc1,14.1 µM (active),–
COc1ccccc1NC(=O)C(C/C=C(\C)Cl)C(C)=O (configuration not stated),14.1 µM (active),–
Cc1nc(Cl)c(C#N)cc1-c1ccccc1,–,-8.93%
Cn1c(=O)c2cn(-c3ccccc3)cc2n(C)c1=O,–,-2.19% [at 11.4 µM]
NN(CC(=O)O)CC(=O)O,–,-4.66% [at 11.4 µM]
COc1ccc(C(=O)n2nc(-c3ccccc3)nc2SC)cc1,–,6.71%

Structure (SMILES),AC50,"activity, negative = inhibition"
C/C(CC(=O)NCCCN1CCOCC1)=N\NC(=O)COc1ccc(Cl)cc1,15.8 µM (active),–
Fc1ccc(Nc2ccnc(-c3ccoc3)n2)cc1,7.94 µM (active),–
Cc1onc(-c2c(Cl)cccc2Cl)c1C(=O)N1CCc2ccccc2C1,3.98 µM (active),–
O=C(C[C@@H](c1ccccc1)N1CCCCC1)c1ccccc1,–,-9.31% [at 11.4 µM]
CSc1nsc(SC)c1NC(=O)OCC1CCCO1 (configuration not stated),–,-5.42% [at 11.4 µM]
Cc1nc2nc(C)c(CCC(=O)NCCCN3CCN(c4cccc(Cl)c4)CC3)c(C)n2n1,–,-13.6%
COc1ccc(C(=O)Nc2ccc(C(=O)OCC(=O)c3ccccc3)cc2)cc1,inactive,–
C/C(CC/C(C)=N/O)=N/O,–,-10.6% [at 11.4 µM]
NCCS(=O)O,–,-9.4%
COc1ccc(CNC(=O)C2CC(c3cccc([N+](=O)[O-])c3)=NO2)cc1 (configuration not stated),6.31 µM (active),–
CCOC(=O)CNC(=O)c1cccnc1,–,4.45% [at 11.4 µM]
O=C(NCc1ccc(F)cc1)C(c1ccncc1)N(C(=O)c1csnn1)C1CC1 (configuration not stated),2 µM (active),–
COC(=O)C/C=C\[C@H](C)[C@H](CO)NS(=O)(=O)c1ccc(C)cc1,–,-5.02% [at 11.4 µM]
COC(=O)C(C)Sc1ccc2nnc(-c3ccc(F)cc3)n2n1 (configuration not stated),–,-17.6%
Cc1nn(C)c(Cl)c1NC(=O)OCc1ccc(Cl)cc1Cl,14.1 µM (active),–
COc1cc(OC)c(C2N(c3cc(C)on3)C(=O)C3CCCN32)cc1OC (configuration not stated),–,-22.1%
CC1=NN(c2ccccc2)C(=O)[C@@H]1N=Nc1ccc(S(N)(=O)=O)cc1,–,-5.5% [at 11.4 µM]
COC(=O)[C@H]1C[C@@H]1[C@H](NC(=O)c1cc(C)nn1C)c1ccccc1,6.31 µM (active),–
O=C(NCCN1CCN(C(=O)C(c2ccccc2)c2ccccc2)CC1)C(=O)Nc1ccccc1,–,1.49%
CC1=NCC[N@@+]1(CCc1ccccc1)Cc1ccccc1,–,-18.6% [at 11.4 µM]
C#CCOC(=O)NC(/C=C/CCCC)c1ccccc1 (configuration not stated),12.6 µM (active),–
CCCSc1nnc(CSc2nc3nc(C)cc(C)n3n2)o1,–,5.19% [at 11.4 µM]
N/C(=N\OC(=O)c1cc(-c2ccccc2)nc2ccccc12)c1ccc(Cl)cc1,–,28.2%
COc1ccccc1CN1CC2(CCN(S(C)(=O)=O)CC2)C1,–,-33.1%
Cc1ccc(C)c(C(=N)c2ccccc2Cc2ccccc2)c1,3.98 µM (active),–

Structure (SMILES),AC50,"activity, negative = inhibition"
Cc1noc(C)c1-c1cncnc1NCc1ccccc1,2 µM (active),–
C=C(C)[C@@H]1CC=C(C(=O)O)CC1,–,3.9%
Nc1nc(Br)c2c(F)cccc2c1-c1ccc(Cl)cc1,20 µM (active),–
COc1ccccc1CNc1ncncc1-c1cccc(NS(C)(=O)=O)c1,0.251 µM (active),–
O=C(NCC1CCCO1)c1cc(-c2ccc(Cl)cc2Cl)on1 (configuration not stated),–,-19.3%
C[C@H](CO)NC(=O)[C@H](C)[C@H]1C[C@]1(C)[C@H](NC(=O)OCc1ccccc1)c1ccccc1,3.98 µM (active),–
Oc1ccccc1CNCc1ccccc1O,–,-7.01% [at 11.4 µM]
Cn1nc(C(F)(F)F)c(/C=N/OCc2c(Cl)cccc2Cl)c1Cl,–,-24.6%
CNc1ncnc2c1ncn2[C@@H]1O[C@@H](CO)[C@H](O)[C@@H]1O,–,-11.5%
CC[N+](CC)(CC)CC[C@](O)(c1ccccc1)C1CCCCC1,–,-16.7% [at 25.6 µM]
O=C(CNC(=O)c1ccc([N+](=O)[O-])cc1)c1ccccc1,–,0.889%
CC(C)(CCc1nc2ccccc2[nH]1)C(=O)O,–,-1.06% [at 11.4 µM]
CCCOc1ccc(C(=O)CCNc2ccc(C)c(Cl)c2)cc1,–,12.4% [at 2.29 µM]
NC(=O)c1ncn([C@@H]2O[C@@H](CO)[C@@H](O)[C@H]2O)c1O,–,-3.29%
Cc1cc(C)c(S(=O)(=O)N2CCN(c3ccc([N+](=O)[O-])c(NCc4ccco4)c3)CC2)c(C)c1,7.08 µM (active),–
Cc1ccc(S(=O)(=O)N2CCOCC2)cc1NC(=O)COC(=O)CCC(=O)c1cccs1,11.2 µM (active),–
O=C(Nc1ccc(-c2cc3ccccc3oc2=O)c(Cl)c1)c1cccnc1,–,-10%
O=C(O)/C(=C/c1c(C(=O)O)[nH]c2cc(Cl)cc(Cl)c12)c1ccccc1,–,-1.29%
COc1ccc(C(=O)NC(=S)NC(C)C)cc1Br,–,-28.4%
COc1ccc(CNc2ccnc(-c3cccc(C#N)c3)n2)c(OC)c1,2 µM (active),–
CCn1c(SCC(=O)OC)nnc1C1CCCCC1,–,-11.2%
O=C(Nc1nnc(SCc2c(Cl)cccc2Cl)s1)C1CCCO1 (configuration not stated),12.6 µM (active),–
